RecA intein inh – Mtb RecA intein splicing inhibitors, primary screen, biochemical, fluorescence, HTS; Protein RecA (Mycobacterium tuberculosis (strain ATCC 25618 / H37Rv)), P9WHJ3; cell-free RecA intein splicing; inhibition, % (no concentration beside the values); 290,000 compounds, 0.75% hits; AID 2221, 2009; in the data active means inhibition above about 30%
GDH-TPI counter-1 – GDH-TPI coupling enzyme inhibitors, primary screen, artefact control for M. tuberculosis FBA inhibitor project, biochemical, absorbance, full deck. 360,000 compounds, 1.2% hits. GDH-TPI coupled enzyme counterscreen, NADH absorbance. inhibition, % at 4.8 µM. AID 588335, 2011; in the data active means inhibition above about 30%
Rv3671c protease – Rv3671c serine protease inhibitors, primary screen, biochemical, fluorescence polarization, M. tuberculosis H37Rv. inhibition, % at 5.96 µM. AID 2606, 2010. 320,000 compounds, 0.048% hits. P9WHR9; in the data active means inhibition above about 38%;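 further: extracellular domain of Rv3671c used as enzyme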
Target sequence (P9WHR9 whole entry, looked up, the tested form may be a part): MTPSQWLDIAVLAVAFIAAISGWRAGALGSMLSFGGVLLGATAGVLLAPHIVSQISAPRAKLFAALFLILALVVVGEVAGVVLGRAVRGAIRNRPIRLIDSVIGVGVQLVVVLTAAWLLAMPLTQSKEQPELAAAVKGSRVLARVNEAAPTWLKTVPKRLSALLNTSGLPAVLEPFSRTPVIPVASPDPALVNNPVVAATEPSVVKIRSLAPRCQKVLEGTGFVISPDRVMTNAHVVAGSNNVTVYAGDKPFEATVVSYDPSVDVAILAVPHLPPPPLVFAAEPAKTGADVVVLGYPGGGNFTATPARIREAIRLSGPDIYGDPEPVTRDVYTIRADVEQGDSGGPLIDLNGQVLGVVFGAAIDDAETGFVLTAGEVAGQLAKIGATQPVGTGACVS
Mtb UGM inh – M. tuberculosis UGM enzyme inhibitors, primary screen, biochemical, fluorescence polarization, single point; purified UGM, fluorescence polarization probe displacement; 320,000 compounds, 0.06% hits; inhibition, % at 10 µM; AID 504406, 2011; in the data active means inhibition above about 10%, passing the limit was not always enough
BH1578 lux ind – inducers of Vibrio cholerae quorum light production without autoinducers, primary screen, BH1578 luxS cqsA deficient, single point; V. cholerae BH1578 lux reporter, luminescence, 6 h; activation, % at 18.7 µM; 350,000 compounds, 0.16% hits; in the data active means activation mostly above about 9.7%, no sharp cut-off
Mtb FBA inh – Mtb FBA enzyme inhibitors, primary screen, biochemical, fluorescence, strain H37Rv. Fructose-bisphosphate aldolase (Mycobacterium tuberculosis (strain ATCC 25618 / H37Rv)), …. purified M. tuberculosis FBA, fluorescence read-out. inhibition, % at 1 µM. 360,000 compounds, 2.3% hits
Mtb FBA confirm – M. tuberculosis aldolase blockers, biochemical, fluorescence, strain H37Rv, confirmation; shares compounds with Mtb FBA inh; 5,600 compounds, 78% hits; purified M. tuberculosis FBA, fluorescence read-out; AID 651616, 2012; inhibition, % at 1 µM
GDH-TPI counter-2 – GDH-TPI coupling enzyme inhibitors, artefact control for M. tuberculosis FBA inhibitor project, biochemical, fluorescence, high throughput; inhibition, % at 1 µM; shares compounds with Mtb FBA inh; 5,600 compounds, 81% hits; GDH-TPI coupled enzyme counterscreen; in the data active means inhibition above about 10%
Hits are given with their value; 0 = inactive; - = no result shown; + = active, no number. Rows were chosen to be rich in hits. Some 4.1% of all compounds tested hit in one or more screens of this group. Unless noted, no stated cut-off is given here; in the data, active means inhibition above about 27%; inactive means the rest.

SMILES | RecA intein inh | GDH-TPI counter-1 | Rv3671c protease | Mtb UGM inh | BH1578 lux ind | Mtb FBA inh | Mtb FBA confirm | GDH-TPI counter-2
O=C(CNC(=O)N1CC(=O)Nc2ccccc21)NCc1ccc(Cl)cc1 | 0 | 0 | 0 | 0 | 0 | 0 | - | -
CCCCc1cc(=O)oc2c(C)c(OCC(=O)N3CCC(C(=O)O)(c4ccccc4)CC3)ccc12 | 0 | 0 | 0 | 0 | 0 | 34.5 | 182.1 | 131.3
Cc1cc(C)n2nc(N)c(N=Nc3cccc(Cl)c3)c2n1 | 0 | 0 | 0 | 0 | 0 | 0 | - | -
Cc1c(C)c2ccc(OCC(=O)N3C[C@H]4C[C@@H](C3)c3cccc(=O)n3C4)c(C)c2oc1=O | - | 0 | 0 | 0 | 0 | 33.7 | 68.0 | 39.9
C=C1CC[C@@]23CC[C@]4(C)[C@@](OC2=O)([C@@H]3C1)[C@H]1O[C@H]1C1[C@@]2(C)CC[C@H](O)C(C)(C)C2CC[C@]14C (stereo partly specified) | - | 0 | 0 | 0 | 0 | 0 | - | -
COC(=O)c1cc(-c2c(C)oc3cc(O)ccc3c2=O)c(C)o1 | 0 | 0 | 0 | 0 | 0 | 76 | 29 | 32
COc1ccc(/C=N/NC(=O)C(=O)N2CCCCCC2)cc1[N+](=O)[O-] | 0 | 0 | 0 | 0 | 0 | 0 | - | -
COc1ccc(CNC(=O)C[C@H]2C[C@H](C(=O)N3CCOCC3)[C@@]3(C)c4[nH]c5cc(-c6ccco6)ccc5c4CCN3C2=O)cc1OC | - | 0 | - | - | 0 | 36 | + | +
O=C(N/C=C/c1ccccc1)c1ccccc1 | 0 | 0 | 0 | 0 | 0 | 0 | - | -
CCNC(=O)c1c(O)c2ccccc2[nH]c1=O | 0 | 0 | 0 | 0 | 0 | 48 | 180 | 141
COc1ccc(-c2noc(-c3ccc4c(c3)OCO4)n2)cc1 | 0 | 0 | 0 | 0 | 0 | 0 | - | -
CCn1c(NCc2cccs2)nc2ccccc21 | 0 | 0 | 0 | 0 | 0 | 0 | - | -
COc1ccc(-c2cc3ccccc3n2CC(O)CN2CCN(CCO)CC2)cc1 (stereo unspecified) | - | 0 | 0 | 0 | 0 | 33 | 0 | 0
CCCCNc1nc2sc3c(c2c(=O)n1-c1cccc(Cl)c1)CCN(C)C3 | 0 | 0 | 0 | 0 | 0 | 52.1 | 189.9 | 139.7
Nc1cccc2cc(S(=O)(=O)O)ccc12 | - | 0 | - | - | 0 | 39 | 0 | 0
Cc1cc(C(=O)COC(=O)c2ccccc2NCCO)c(C)n1CC1CCCO1 (stereo unspecified) | 0 | 0 | 0 | 0 | 0 | 28.8 | + | +
CCO[C@@H]1c2c(ccc3ccc(=O)oc23)OC(C)(C)[C@@H]1O | - | 0 | 0 | 0 | 0 | 57 | 56 | 40
COC(=O)c1ccccc1COc1cccn2c(N(C)CC3CC3)c(C)nc12 | - | 0 | - | - | 0 | 0 | - | -
CCOC(=O)CSc1nc2ccccc2c(=O)n1-c1ccc(C)cn1 | 0 | 0 | 0 | 0 | 0 | 0 | - | -
COc1ccc2oc(C(=O)OCC(=O)NC3CCS(=O)(=O)C3)c(C)c2c1 (stereo unspecified) | - | 0 | - | - | 0 | 52.8 | 166.8 | 103.7
CC(C)Cn1cc(C(=O)NCCCN2CCCC2=O)c2c3ccccc3n(C)c2c1=O | 0 | 0 | 0 | 0 | 0 | 33 | 0 | 0
CC1CCCC(NC(=O)CSc2nncs2)C1C (stereo unspecified) | - | 0 | 0 | 0 | 0 | 0 | - | -
COc1ccc2oc(C(=O)OCC(=O)N3CCN(S(=O)(=O)c4ccc(C)cc4)CC3)c(C)c2c1 | 0 | 0 | 0 | 0 | 0 | 0 | - | -
COCCCNC(=O)c1cn(CCOC)c(=O)c2c1c1ccccc1n2C | 0 | 0 | 0 | 0 | 0 | 37 | 90 | 96
Cc1cccc(C(C)C)c1NC(=O)COC(=O)COc1ccc2c(C)cc(=O)oc2c1 | 0 | 0 | 0 | 0 | 0 | 30 | 0 | 0
SMILES | RecA intein inh | GDH-TPI counter-1 | Rv3671c protease | Mtb UGM inh | BH1578 lux ind | Mtb FBA inh | Mtb FBA confirm | GDH-TPI counter-2
O=C(N/N=C/C=C/c1ccccc1)c1ccccn1 | 0 | 35 | 0 | 0 | 0 | 65 | 180 | 174
NNC(=O)c1sc(-c2ccccc2)cc1N | 0 | 0 | 0 | 0 | 0 | 41 | 0 | 0
Cc1cc(NC(=O)CCCC(=O)NCc2cccs2)no1 | - | 0 | 0 | 0 | 0 | 57 | 88 | 62
Fc1cccc2sc(Nc3nc4cc5c(cc4s3)OCO5)nc12 | 0 | 0 | 0 | 0 | 0 | 35 | 128 | 93
O=C(O)c1ccc(Nc2nc3ccccc3nc2NS(=O)(=O)c2ccc(F)cc2)cc1 | 0 | 33 | 0 | 0 | 0 | 46 | + | 156
CCc1ccccc1NC(=O)CN(C1CCCCC1)S(C)(=O)=O | 0 | 0 | 0 | 0 | 0 | 0 | - | -
Cc1cc(OCC(=O)NC(Cc2ccc(Cl)cc2)C(=O)O)c2c(C)c(C)c(=O)oc2c1 (stereo unspecified) | 0 | 0 | 0 | 0 | 0 | 60.0 | 185.7 | 143.4
COc1ccc(-c2ccc(C(=O)NCc3ccccc3)c3occc23)c(C)c1 | - | 0 | - | - | 0 | 0 | - | -
C/C(=N\NC(=O)c1cc(-c2ccc(Cl)s2)[nH]n1)c1ccncc1 | 0 | 0 | 0 | 0 | 0 | 0 | - | -
O=c1c2ccccc2nc2c3ccccc3c(NCc3cccnc3)nn12 | - | 0 | 0 | 0 | - | 0 | - | -
Cc1ccc(N(Cc2cc3ccc(C)cc3[nH]c2=O)S(=O)(=O)c2ccccc2)cc1 | 0 | 0 | 0 | 0 | 0 | 0 | - | -
CNC(=S)Nc1ccc(C)cc1 | 0 | 0 | 0 | 0 | 0 | 0 | - | -
CCOC(=O)c1[nH]c2cc(OC)c(OC)cc2c1NC(=O)CCN1CCSCC1 | 0 | 0 | 0 | 0 | 0 | 107 | 126 | 115
COc1ccc2oc(C(=O)OCC(=O)N3CCCCC3C)c(C)c2c1 (stereo unspecified) | - | 0 | 0 | 0 | 0 | 63 | 195 | 169
CCOc1ccc(-c2c(C(=O)N/N=C/c3ccc(C)o3)nnn2-c2nonc2N)cc1 | 0 | 0 | 0 | 0 | 0 | 0 | - | -
CCOC(=O)c1cc2nc(-c3ccco3)cc(C(F)(F)F)n2n1 | 0 | 0 | 0 | 0 | 0 | 28 | + | +
O=C(Oc1ccc2c(=O)c(Oc3ccc4ccccc4c3)coc2c1)c1ccco1 | 0 | 0 | 0 | 0 | 0 | 40 | 42 | 35
N#CC1=C(N)Oc2c(ccc3cccnc23)C1c1cccnc1 (stereo unspecified) | 0 | 0 | 0 | 0 | 0 | 40.8 | 0 | 0
CC1(C(=O)NCc2ccccc2)Cc2c(-c3ccccc3)ccnc2O1 (stereo unspecified) | - | 0 | - | - | 0 | 0 | - | -
Cc1cc(C)cc(Oc2coc3cc(OC(=O)c4cccnc4)ccc3c2=O)c1 | 0 | 0 | 0 | 0 | 0 | 32 | 47 | 36
CC1=NN(C(N)=S)C(=O)C1N=Nc1ccc([N+](=O)[O-])cc1 (stereo unspecified) | 0 | 0 | 0 | 0 | 0 | 0 | - | -
